“And” between values parts separate entries of the source, which are not always exact repeats. Equal entries are not always repeated. The campaign covered roughly 310,000 compounds. About 410 (0.13%) were called active. Another 2% or so got no clear call; they are omitted. The list is a sample of the results. Measured potencies and affinities stand elsewhere. A number with no mark means an inactive call. How the calls were made is not given here.

This assay in a line: RSV antiviral activity via CPE protection, HEp-2 cells, primary 10 µM value included (AID 2391). Conditions: RSV-induced CPE inhibition, at 10 µM, stronger effect = higher value.
Take `COc1ccc(Cl)cc1C(=O)N(Cc1nc(-c2cccc(C)c2)no1)C(C)C`: the CPE inhibition was 10.2%. On to `COc1ccccc1C(=O)N(Cc1nc(-c2ccc(Cl)cc2)no1)C(C)C`, for which the CPE inhibition is 2.22%. For `CC(C)NS(=O)(=O)c1ccc(CCC(=O)N2CCCC2)cc1`, the CPE inhibition was 1.63%. Under `CCC1CCCCN1C(=O)c1ccc2nc(Cc3ccc(OC)cc3)oc2c1` (centres undefined) stands 20.7%.

With `CC1CCCCC12NC(=O)N(CC(=O)Nc1ccccc1-c1ccccc1)C2=O` (centres undefined), the CPE inhibition is -0.96%. With `Cc1cccc(NC(=O)CNC(=O)CN2C(=O)NC3(CCCCC3C)C2=O)c1C` (centres undefined), the CPE inhibition was -0.96%. Under `COc1ccc(C(=O)NCc2cc(C)nc3ccccc23)cc1OC` stands 19%; under `CCOCCCNC(=O)C1CCN(Cc2cccc(OCc3ccccc3)c2)CC1`, -0.9%; under `CCOC(=O)Cn1nnnc1C(CC)N(Cc1cc2ccc(C)cc2[nH]c1=O)C1CCCC1` (centres undefined), 0%. Under `CCOC(=O)Cn1nnnc1C(C(C)C)N(Cc1cc2c(C)cc(C)cc2[nH]c1=O)C1CCCC1` (centres undefined) stands 9.34%; under `CN(Cc1ccccc1)C(=O)CN1C(=O)c2ccc([N+](=O)[O-])cc2C1=O`, 1.1%; under `CC(=O)Nc1ccc(NC(=O)COc2ccc(Cl)cc2Cl)cc1`, 5.13%. Under `N#CCCN(CCC#N)C(=O)COc1ccc(Cl)cc1Cl` stands 2.86%; under `COc1ccc(NC(=O)Nc2ccc3c(c2)CCC3)c(OC)c1`, 3.19%; under `CCOc1ccccc1NC(=O)Nc1ccc2c(c1)CCC2`, 7.85%.

In the case of `O=C(CCl)NC1CCCc2ccccc21` (centres undefined), the CPE inhibition was -0.24%. Under `O=C(NC1CCCc2ccccc21)c1ccc(Br)cc1` (centres undefined) stands 6.09%; under `O=C(Cc1ccc(Br)cc1)NC1CCCc2ccccc21` (centres undefined), 2.96%. Under `COc1cc(C(=O)NCCC(=O)NC2CCCc3ccccc32)cc(OC)c1OC` (centres undefined) stands 0.19%; under `O=c1c2ccccc2ncn1Cc1ccc(Cl)c(Cl)c1`, 3.3%; under `Cc1cc(C)[n+]2n1C(=O)C(c1ccccc1)=C2[O-]`, 3.89% and 3.76%. The value for `O=C(Nc1ccccc1SCC1CSc2nc3ccccc3c(=O)n21)c1ccccc1` (centres undefined) was 2.48%; that for `O=c1c2ccccc2nc2n1C(CSCc1ccc(Cl)cc1Cl)CS2` (centres undefined) was 5.16%. For the molecule `Nc1ccccc1SCC1CSc2nc3ccccc3c(=O)n21` (centres undefined), the CPE inhibition was 2.42%. `COc1cccc(SCC2CSc3nc4ccccc4c(=O)n32)c1` (centres undefined): the CPE inhibition was 7.09%. Take `O=c1c2ccccc2nc2n1C(CSc1ccc(F)cc1)CS2` (centres undefined): the CPE inhibition was 2.75%.

Take `O=c1c2ccccc2nc2n1C(CSc1ccccc1)CS2` (centres undefined): the CPE inhibition was 1.34%. Under `O=C(OC(C(=O)NC1CCCC1)c1ccccc1F)c1ccco1` (centres undefined) stands 0.45%; under `Nc1cc(=O)[nH]c(SCC(=O)N2N=C(c3ccc(Cl)cc3)CC2c2ccco2)n1` (centres undefined), 7.31%; under `CCn1c(=O)n(CC(=O)Nc2ccc(F)cc2)c(=O)c2ccccc21`, 2.36%. Under `CC(=O)OC[C@H]1O[C@@H](Sc2cccc3cccnc23)[C@H](OC(C)=O)[C@@H](OC(C)=O)[C@@H]1OC(C)=O` stands 1.39%; under `O=C(NC1CC2CCCC(C1)N2C(=O)Nc1ccccc1)C1CC1` (centres undefined), 1.59%.

For `O=C(COC(=O)/C=C/c1ccc(C(F)(F)F)cc1)NCC1CCCO1` (centres undefined), the CPE inhibition is -1.68%.

As for `Cc1sc2nc3c(C(=O)N4CCCC4)cc(C(=O)c4ccccc4O)cn3c(=O)c2c1C`, the CPE inhibition was 1.18%. Under `CCOC(=O)c1sc2nc3c(SCC(=O)O)cc(C(=O)c4ccccc4O)cn3c(=O)c2c1C` stands 11.9%. On to `O=C(Nc1ccncc1)c1c(Cl)cccc1Cl`, for which the CPE inhibition is 0%. `Cc1c(C)c2c(OCC(=O)N3CCC[C@H]3C(=O)O)cc3c(c2oc1=O)CCC(C)(C)O3`: the CPE inhibition was 0.96%. The value for `O=C(Nc1ccc(Cl)c(C(F)(F)F)c1)[C@@H]1CC=C[C@@H]2CCN(Cc3ccc(Cl)c(Cl)c3)C(=O)[C@@H]21` was 7.28%; that for `O=C(Nc1ccc(Cl)c(C(F)(F)F)c1)[C@@H]1CC=C[C@@H]2CCN(Cc3ccccc3)C(=O)[C@@H]21` was 2.53%. Under `COc1ccc(OC)c(Nc2nc3nonc3nc2N2CCCCC2)c1` stands 1.59%; under `O=C(CCCOc1ccc(Cl)cc1Cl)Nc1ccc(O)cc1C(=O)O`, 0.3%. Under `COc1ccccc1NC(=O)COc1ccc2ccccc2c1` stands 4.1%; under `O=C(Cc1ccccc1C(=O)O)Nc1cccc2ccccc12`, 1.4%; under `COc1cc(NC(=O)CCCOc2ccc(Cl)cc2Cl)c(C(=O)O)cc1OC`, 6.77%. With `O=C(Cc1cccc2ccccc12)Nc1ccc(O)cc1C(=O)O`, the CPE inhibition is 2.4%. Under `O=C(COc1ccc2ccccc2c1)Nc1cccc(C(=O)Nc2ccccc2C(=O)O)c1` stands 20.8%; under `Cc1ccc(Cl)cc1N(C(=O)c1csnn1)C(C(=O)NC1CCCC1)c1ccco1` (centres undefined), 1.87%. The value for `O=C(CN1C(=O)NC2(CCCCCC2)C1=O)Nc1ccc2c(c1)CCC2` was 2.7%; that for `O=C(NCC(c1ccco1)N1CCCCC1)c1ccc(NS(=O)(=O)c2ccc(F)cc2)cc1` (centres undefined) was 3.02%; that for `COc1ccc(-c2noc(CN3CCN(c4ccccc4)CC3)n2)cc1` was -0.23%. With `Cc1cccc(NC(=O)c2ccc(S(=O)(=O)N3CCCC3)cc2)c1C`, the CPE inhibition is 1.87%. The value for `CC(OC(=O)c1cccn1C)C(=O)Nc1ccc2c(c1)OCO2` (centres undefined) was 2.62%; that for `CCN(CC(=O)Nc1ccc(Br)cc1)C(=O)c1nc2nc(C)cc(C)n2n1` was 1.87%. With `CC(C)(C)N1C(=O)c2ccc(C(=O)Nc3cc(C(=O)O)cc(C(=O)O)c3)cc2C1=O`, the CPE inhibition was 0.7%. For `COC(=O)c1cccc(NC(=O)c2ccc3c(c2)C(=O)N(C(C)(C)C)C3=O)c1`, the CPE inhibition is 9.97%. Under `CCCOC(=O)Cn1cnc2scc(-c3ccc(C)cc3)c2c1=O` stands 0.39%. On to `COc1ccc(N=C2C(=Nc3ccc(OC)cc3)N(c3ccc(OC)cc3)C(=S)N2C)cc1`, for which the CPE inhibition is 0.37%. On to `COc1ccc(N=C2C(=Nc3ccc(OC)cc3)N(c3ccc(OC)cc3)C(=S)N2c2ccccc2)cc1`, for which the CPE inhibition is 0.02%. The value for `Cc1c(CC(=O)N2CCN(C(=O)C3COc4ccccc4O3)CC2)c(=O)oc2cc(O)ccc12` (centres undefined) was 0.83%. Under `Cc1cc(OC(C(=O)O)c2ccccc2)c2c(C)c(Cc3ccccc3)c(=O)oc2c1` (centres undefined) stands 11.6%; under `COC(=O)Cc1c(C)c2c(O)cc(C)cc2oc1=O`, 6.65%. Turning to `Cc1cc(O)c2c(C)c(CC(=O)N3CCN(C(=O)C4COc5ccccc5O4)CC3)c(=O)oc2c1` (centres undefined), the CPE inhibition was 6.34%. The value for `CCOC(=O)Cc1c(C)c2ccc(N(CC)CC)cc2oc1=O` was 57.9%; that for `Cc1coc2c1c(C)cc1oc(=O)c(Cc3ccccc3)c(C)c12` was 1.6%. Under `C=CCN(CC(=O)Nc1c(C)cccc1CC)C(=O)SCCC` stands 0.77%. Under `Cc1[nH]c(C)c(S(=O)(=O)Nc2ccc(OC(F)(F)F)cc2)c1C(=O)N1CCCCC1` stands 1.31%; under `C#CCOc1nc2c(c(=O)n(C)c(=O)n2C)n1Cc1ccccc1`, 6.97%. Regarding `CCc1ccc(-c2cc(C(=O)N3N=C(C(F)F)CC3(O)C(F)F)c3ccccc3n2)cc1` (centres undefined), the CPE inhibition was -3.61%. On to `CC1c2cc3c(cc2CCN1C(=O)c1cccc(F)c1)OCCCO3` (centres undefined), for which the CPE inhibition was 2.63%.

`CCCCc1ncc(CN2CCC(n3nccc3NC(=O)c3ccccc3Cl)CC2)[nH]1`: the CPE inhibition is 0.19%.

On to `Cc1ccc(N2NC(=O)/C(=C/c3ccc(-c4ccc(Cl)c(C(=O)O)c4)o3)C2=O)cc1`, for which the CPE inhibition is 0.38%. Under `O=C(O)c1cc(-c2ccc(/C=C3\NC(=O)N(c4ccccc4)C3=O)o2)ccc1Cl` stands 4.99%; under `Cc1cccnc1NC(=O)c1ccc(OCc2c(C)noc2C)cc1`, 1.6%. Under `CCOc1ncccc1C(=O)Nc1nc(C(C)(C)C)cs1` stands 0.68%. Under `CC(C)(C)c1csc(NC(=O)c2cccnc2Cl)n1` stands 1.36%. In the case of `COc1ccc(CC2(CO)CCN(Cc3ccc(OC(F)(F)F)cc3)CC2)cc1`, the CPE inhibition is 13.9%. In the case of `COc1ccccc1NC(=O)Nc1nc(CC(=O)Nc2ccc(OC)c(OC)c2)cs1`, the CPE inhibition is -1.37%. Under `Cc1cc(OCc2cc(C(=O)N(C)CCOc3ccccc3)no2)cc(C)c1Cl` stands 13.7%; under `COc1ccccc1CNC(=O)C1CCCN(S(=O)(=O)c2cccc3nonc23)C1` (centres undefined), 0.88%; under `O=C(NCc1ccccc1Cl)C1CCCN(S(=O)(=O)c2cccc3nonc23)C1` (centres undefined), 0.66%. `COc1ccc(CNC(=O)C2CCN(S(=O)(=O)c3cccc4nonc34)CC2)cc1`: the CPE inhibition is 0.73%. The value for `O=C(NCc1ccc(Cl)cc1)C1CCN(S(=O)(=O)c2cccc3nonc23)CC1` was 5.35%. The value for `O=C(NNC(=O)C12CC3CC(CC(C3)C1)C2)c1ccccn1` was 1.78%; that for `C/C(CC(=O)Nc1cc(C)ccn1)=N\NC(=O)C(=O)NC(C)C` was -0.96%. Under `CC12CCC(O)CC1=CCC1C2CCC2(C)C1CCC21CCC(=O)O1` (centres undefined) stands 7.71%; under `CC(=O)C1[C@H](N(C)C)CC2C3CC=C4CC(O)CC[C@]4(C)C3CC[C@@]21C` (some centres undefined), 0.54%. For the molecule `CCN(CC)S(=O)(=O)c1ccc(N2C(=O)CC2(/C=C/c2ccccc2)C(=O)NC2CCCC2)cc1` (centres undefined), the CPE inhibition was 4.54%. `Cc1c(Cl)ccc2c(C(=O)NCCCn3nccc3C)cc(-c3ccccn3)nc12`: the CPE inhibition is 13.8%.

For the molecule `Cc1nnc(NC(=O)CSc2ccc(-c3cccnc3)nn2)s1`, the CPE inhibition was 2.73%.

These data come from PubChem BioAssay AID2391 (Southern Research Specialized Biocontainment Screening …, 2010).
